Reference: PubChem BioAssay (NCI)
Compounds without any hit were thinned out: in the full panel of roughly 83,000, 20% have a hit.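 Single-dose data. Exposure time 48 hours. Values below 10 considered active.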 Activity calls are given as the source filed them.

Key:
Test in all cases: NCI-60 one-dose screen, 48 h (100 = growth as untreated, 0 = no growth, -100 = all killed)
[1] = system: SK-MEL-2 melanoma; settings: 10 µM unless noted
[2] = system: EKVX NSCLC; settings: 10 µM unless noted
[3] = system: SN12C renal; settings: 10 µM unless noted
[4] = system: UO-31 renal; settings: 10 µM unless noted
[5] = system: TK-10 renal; settings: 10 µM unless noted
[6] = system: ACHN renal; settings: 10 µM unless noted
[7] = system: CAKI-1 renal; settings: 10 µM unless noted
[8] = system: A498 renal; settings: 10 µM unless noted
[9] = system: CCRF-CEM leukemia; settings: 10 µM unless noted
[10] = system: MOLT-4 leukemia; settings: 10 µM unless noted
[11] = system: SR leukemia; settings: 10 µM unless noted
[12] = system: RPMI-8226 leukemia; settings: 10 µM unless noted
[13] = system: OVCAR-4 ovarian; settings: 10 µM unless noted
[14] = system: SK-OV-3 ovarian; settings: 10 µM unless noted
[15] = system: IGROV1 ovarian; settings: 10 µM unless noted
[16] = system: OVCAR-3 ovarian; settings: 10 µM unless noted
[17] = system: HS 578T breast; settings: 10 µM
[18] = system: NCI/ADR-RES ovarian; settings: 10 µM unless noted
[19] = system: OVCAR-8 ovarian; settings: 10 µM unless noted
[20] = system: OVCAR-5 ovarian; settings: 10 µM unless noted

Measured: growth

C#CC[C@@H]1C[C@]2(C)[C@H]3CC=C4[C@H]5[C@@H](C)[C@H](C)CC[C@]5(C(=O)NCCCN5CCN(CCCN)CC5)CC[C@@]4(C)[C@]3(C)CC[C@H]2C(C)(C)[C@H]1OC(C)=O
inactive: [8] 111% | [14] 115% | [18] 61.7%
active: [1] -57.3% | [2] -83.4% | [3] -43.8% | [4] -84.2% | [5] -32.8% | [6] -74.9% | [7] -68% | [9] -29.4% | [10] -38.1% | [11] -5.62% | [12] -52.1% | [13] -17.5% | [15] -60.5% | [16] -73.7% | [17] -25.3%

O=C1C=CC(=O)N1CO
inactive: [1] 123% | [2] 138% | [3] 99% | [4] 89.1% | [5] 114% | [6] 108% | [7] 117% | [8] 113% | [9] 101% | [12] 112% | [19] 110% | [13] 130% | [14] 116% | [15] 109% | [16] 113% | [17] 108% | [18] 129%
active: [10] -32.2%

COc1ccc(Nc2ncccc2C(=O)NCc2cn(Cc3cc(OC)cc(OC)c3)nn2)cc1
inactive: [1] 89.5% | [2] 92.5% | [3] 109% | [4] 65.7% | [5] 108% | [6] 93.8% | [7] 101% | [8] 95.8% | [10] 82.7% | [11] 84.8% | [12] 99.8% | [19] 97.6% | [20] 106% | [13] 98% | [14] 98.7% | [15] 113% | [16] 96.5% | [17] 86.2% | [18] 89.7%

COc1ccc(-c2oc(=O)ccc2-c2cc(OC)c(OC)c(OC)c2)cc1F
inactive: [1] 92.8% | [2] 99.6% | [3] 87.9% | [4] 47.3% | [5] 88.2% | [6] 87.1% | [7] 52.9% | [8] 83.4% | [9] 57.6% | [12] 80.8% | [19] 79.9% | [20] 69.2% | [13] 105% | [14] 106% | [15] 80.4% | [16] 107% | [17] 86.4% | [18] 57.9%
active: [11] 7.57%

CCOC(=O)c1ccc(N(CCC(=O)O)C(C)=O)cc1
inactive: [1] 105% | [2] 130% | [3] 107% | [4] 79% | [5] 105% | [6] 112% | [7] 101% | [8] 104% | [9] 98.3% | [11] 129% | [12] 110% | [19] 104% | [20] 102% | [14] 114% | [15] 103% | [16] 120% | [17] 114% | [18] 109%

COCCn1c(Nc2ccc(C(=O)NO)cc2)nc2ccccc21
inactive: [1] 39.6% | [2] 56.5% | [3] 66.3% | [4] 50.3% | [5] 26.7% | [6] 57.1% | [7] 47.3% | [8] 84.2% | [9] 48.5% | [10] 33.4% | [12] 44% | [19] 37.3% | [13] 72.2% | [14] 49.2% | [15] 57.5% | [16] 83.5% | [17] 80.7%
active: [18] -9.22%

COc1cc(OC)cc(-c2n/c(=C\c3c(O)[nH]c4ccc(Cl)cc34)cc3c2=Nc2ccccc2-3)c1
active: [15] -21.3%
inactive: [1] 100% | [2] 91.9% | [3] 93.5% | [4] 66.4% | [5] 116% | [6] 81.3% | [7] 82.1% | [8] 94.2% | [10] 30.5% | [11] 23.5% | [12] 71.2% | [19] 54.5% | [20] 114% | [13] 16.1% | [14] 114% | [16] 69.7% | [17] 90.4% | [18] 81.6%

Cc1nc2n[nH]c(N)c2nc1C
inactive: [1] 103% | [2] 106% | [3] 103% | [4] 87% | [5] 104% | [6] 104% | [7] 106% | [8] 120% | [9] 101% | [12] 106% | [19] 95.1% | [20] 102% | [13] 106% | [14] 104% | [15] 97.9% | [16] 104% | [17] 114% | [18] 103%

COc1cc2c(cc1I)-c1c(cc(OC)c(OC)c1OC)CC[C@@H]2NC(C)=O
active: [7] 8.95% | [8] -30.6% | [15] 9.96% | [17] -21.4% | [18] -19.2%
inactive: [1] 18.7% | [2] 44.6% | [3] 26.2% | [4] 29.5% | [5] 59% | [6] 33.2% | [9] 22.4% | [10] 24.3% | [12] 35.5% | [19] 24.6% | [20] 36% | [13] 40.8% | [14] 10.3% | [16] 17.3%

Nc1cccc(S(=O)(=O)c2cccc(N)c2)c1
inactive: [1] 116% | [2] 105% | [3] 112% | [4] 95.8% | [5] 123% | [6] 102% | [7] 98.4% | [8] 108% | [9] 102% | [10] 10.4% | [12] 110% | [19] 113% | [20] 99.7% | [13] 102% | [14] 120% | [15] 114% | [16] 113% | [17] 118% | [18] 115%

COC(=O)/C=C/c1cc(OC(C)=O)c2c(c1)[C@@H](C(=O)OC)[C@H](c1ccc(OC(C)=O)c(OC(C)=O)c1)O2
inactive: [1] 37.9% | [2] 34.2% | [3] 24.2% | [4] 39.3% | [5] 48.5% | [6] 24.3% | [7] 17.9% | [11] 10.8% | [19] 11% | [20] 20.6% | [13] 30.4% | [14] 36.4% | [15] 12.2%
active: [8] -14.3% | [9] 6.74% | [12] 3.3% | [16] -21.9% | [17] 7.01% | [18] -5.91%

CCc1oc2ccccc2c1C(=O)c1cc(I)c(O)c(I)c1
inactive: [2] 84.5% | [3] 46.4% | [4] 80% | [5] 87.7% | [6] 72.9% | [7] 45.9% | [8] 98.2% | [9] 66.2% | [10] 32.5% | [12] 55.2% | [19] 56.7% | [20] 86.5% | [13] 71% | [14] 105% | [15] 50.5% | [16] 13.6% | [17] 49.2%
active: [1] 1.14% | [18] -6%

Nc1nc(N)c2cc(CNc3ccc(Cl)c(Cl)c3)ccc2n1
inactive: [1] 42% | [2] 31.4% | [3] 27.4% | [5] 31.5% | [6] 22.5% | [7] 14.8% | [8] 43.1% | [20] 48.4% | [13] 49.8% | [14] 49.9% | [15] 15.9% | [16] 12.1% | [17] 28.8% | [18] 28.3%
active: [4] 0.0737% | [9] 2.81% | [11] -55.1% | [12] -31.5% | [19] -1.81%

CCCCCCCCCC1=NC(C)(C)CN1C(C)(C)CO
inactive: [1] 124% | [2] 90.8% | [3] 83.6% | [4] 56.8% | [5] 97.7% | [6] 93.6% | [7] 75% | [8] 93% | [9] 82.4% | [10] 15.9% | [12] 81% | [19] 102% | [20] 88.3% | [13] 117% | [14] 124% | [15] 72.1% | [16] 86.1% | [17] 100% | [18] 95.7%

Cc1ccc(-c2cnc3sc4ccc(Cl)cc4n23)cc1
inactive: [1] 103% | [2] 67.1% | [3] 93% | [4] 64.9% | [5] 158% | [6] 92.2% | [7] 84.2% | [8] 88.2% | [9] 106% | [11] 111% | [12] 98.6% | [19] 103% | [13] 86.9% | [14] 75.7% | [15] 81% | [16] 101% | [17] 110% | [18] 94.6%

Oc1ccc(CCCCCCc2ccc(O)cc2)cc1
active: [6] -4.64%
inactive: [1] 89.2% | [2] 74.5% | [3] 69.6% | [4] 25.6% | [5] 84.9% | [7] 16.8% | [8] 103% | [9] 18.5% | [10] 106% | [12] 64.7% | [19] 44.1% | [20] 86.1% | [13] 50% | [14] 71.5% | [15] 60.4% | [16] 83.1% | [17] 103% | [18] 33.3%

CC(=O)c1nn(-c2ccccc2)/c(=N\N=C\c2coc3ccc(F)cc3c2=O)s1
inactive: [1] 107% | [2] 81.6% | [3] 97.6% | [4] 69.6% | [5] 163% | [6] 94% | [7] 82.3% | [8] 125% | [9] 97.2% | [11] 96.2% | [12] 91.9% | [19] 107% | [20] 110% | [13] 108% | [14] 98.9% | [15] 87.2% | [16] 111% | [17] 95.1% | [18] 104%
